Screening data deposited in PubChem BioAssay by several laboratories.
UBC9 SUMO inh – inhibitors of human SUMOylation (UBC9). inhibition, % at 35 µM. actives 0.36% (n = 290,000). HTRF SUMOylation assay, SAE1/SAE2 + UBC9, in vitro; in the data active = inhibition above about 50%, passing the limit was not always enough; inconclusive = no clear call, values can overlap the other calls
MLLE-PAM2 inh – blocks PAM2 peptide binding to the PABP1 MLLE domain; GST-MLLE / FITC-PAM2 fluorescence polarization; inhibition, % at 20 µM; actives 0.36% (n = 360,000); AID 588489; in the data active = inhibition above about 35%, passing the limit was not always enough;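 note: plate controls were DMSO wells with GST-MLLE for no effect and wells lacking GST-MLLE protein for full effect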
Target sequence (P11940 whole entry, looked up, the tested form may be a part): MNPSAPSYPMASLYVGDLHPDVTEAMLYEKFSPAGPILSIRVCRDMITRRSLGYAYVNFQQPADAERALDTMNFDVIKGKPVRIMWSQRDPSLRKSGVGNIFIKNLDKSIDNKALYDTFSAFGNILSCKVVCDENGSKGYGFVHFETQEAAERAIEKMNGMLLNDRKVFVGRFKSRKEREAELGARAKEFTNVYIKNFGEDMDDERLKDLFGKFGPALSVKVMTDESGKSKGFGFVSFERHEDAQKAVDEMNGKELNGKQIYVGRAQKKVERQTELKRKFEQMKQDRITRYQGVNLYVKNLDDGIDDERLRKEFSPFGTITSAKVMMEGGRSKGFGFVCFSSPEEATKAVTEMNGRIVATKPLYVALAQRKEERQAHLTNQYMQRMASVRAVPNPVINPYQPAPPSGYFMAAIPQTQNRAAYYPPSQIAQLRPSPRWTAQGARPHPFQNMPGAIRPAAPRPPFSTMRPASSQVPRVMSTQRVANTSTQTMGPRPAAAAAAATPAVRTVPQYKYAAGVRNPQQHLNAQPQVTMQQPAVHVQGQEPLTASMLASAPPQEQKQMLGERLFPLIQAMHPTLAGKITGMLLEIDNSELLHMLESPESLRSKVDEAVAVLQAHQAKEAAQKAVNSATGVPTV
Efflux pump inh – antifungal efflux pump inhibition, Nile Red retention | S. cerevisiae Candida pump triplex | actives 0.44% (n = 330,000) | inhibition, % at 10 µM;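 active = plate passing quality check with inhibition over a set limit, or well fluorescence over plate mean plus 4 SD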;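 note: Nile Red retained in pooled yeast measured as flow cytometry median fluorescence; 0% = buffer negative control and 100% = Enniatin B positive control; higher means more Nile Red kept so more efflux inhibition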
ALR inh – blocks human ALR sulfhydryl oxidase activity. P55789. purified ALR, DTT oxidation, H2O2 HRP-luminol luminescence. inhibition, % (concentration not given with the values). actives 3.8% (n = 290,000);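 active = mean replicate inhibition above about 79%, with every replicate also reaching it, limit read from the data; inconclusive = only one of the two criteria met; inactive = mean below limit and not every replicate reaching it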
eIF4H FP inh – inhibitors of RNA binding by human eIF4H; eIF4H fluorescence polarization binding assay; inhibition, % at 35 µM; actives 0.94% (n = 290,000); AID 2012;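 note: calls also rest on retests at 20 µM and on dose response follow-up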
PABP polyA inh – PABP-poly(A) binding inhibition; P11940; PABP-poly(A) RNA binding, fluorescence polarization; inhibition, % at 35 µM; actives 1% (n = 290,000); AID 2014;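 note: calls also rest on retests at 20 µM and on dose response follow-up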
An asterisk follows results filed as active; ? = inconclusive; / = no result given; + = active, no number. Hits are enriched below; roughly 4.7% of the tested compounds scored in any of these assays. Unless noted, the rule behind the calls is not given here.

SMILES	UBC9 SUMO inh	MLLE-PAM2 inh	Efflux pump inh	ALR inh	eIF4H FP inh	PABP polyA inh
COc1cc(/C=N/NC(=O)C(=O)/C=C2\NC(C)(C)Cc3ccccc32)ccc1O	35.1	-4.9	0.0	82.0*	7.2	16.1
N#Cc1c(NC(=O)CN2CCOCC2)oc(-c2ccccc2)c1-c1ccccc1	13.5	-7.7	0.2	98.7*	-4.7	-6.5
NCC(O)CN(c1ccccc1)c1ccccc1 (stereo not given)	19.6	-1.3	0.2	98.7*	5.3	-4.8
CC1CCCCN1S(=O)(=O)c1ccc(C(=O)Nc2nnc(C3=COCCO3)o2)cc1 (stereo not given)	11.3	13.6	-0.1	97.4*	5.2	2.3
COc1ccc(C(=O)NCC(c2cccnc2)N2CCN(c3ccccc3OC)CC2)cc1OC (stereo not given)	2.3	7.2	0.1	49.9	8.0	6.8
COC(=O)C1=NN(C(=O)c2cccc(Br)c2)C(O)(c2ccc(Cl)cc2)C1 (stereo not given)	-9.5	-59.4	0.1	8.9	58.5*	0.6
COc1cc(/C=N/n2c(C3CCCCC3)n[nH]c2=S)cc(OC)c1O	-31.6	-2.9	0.0	99.1*	-1.4	1.3
Cc1noc(C)c1S(=O)(=O)N(C)C[C@H]1Oc2ccc(NC(=O)NC(C)C)cc2C(=O)N([C@H](C)CO)C[C@@H]1C	/	6.6	-0.1	-7.8	/	/
COc1cc(Cl)nn(-c2ccccc2)c1=O	-5.9	1.4	0.0	1.8	2.7	23.1
COc1cc(/C=N/NC(=O)c2cc[n+]([O-])cc2)ccc1O	17.9	-8.2	-0.2	99.1*	1.4	-2.4
CCC(C)NC(=O)c1ccc(CSCc2cccc(F)c2)o1 (stereo not given)	13.8	10.8	-0.1	1.7	-0.6	22.6
COC(=O)c1sc(S(=O)(=O)NCCC(=O)O)c(C(=O)OC)c1C	28.0	2.5	0.0	-5.2	-1.2	-14.0
COc1ccc(/C=N/NC(=O)c2cccc(Br)c2)cc1CSc1ccccn1	10.6	1.8	0.7	-3.4	0.2	-6.9
Clc1ccc2[nH]c3c(NCCCN4CCOCC4)ncnc3c2c1	-29.7	-5.7	0.4	-9.2	-0.6	-2.6
O=C(COc1ccccc1F)N1N=C(c2cccs2)CC1c1ccco1 (stereo not given)	/	10.6	/	/	/	/
CCCCCCCNC1=CC(=O)CC(c2ccco2)C1 (stereo not given)	46.7	-13.3	0.5	10.5	93.1*	84.1*
Cc1cc(O)c(C=O)c2c1C(=O)Oc1c(CO)c(O)c3c(c1O2)C(O)OC3=O (stereo not given)	96.5*	23.7	-0.2	98.7*	107.5*	85.2*
CCOc1ccc(CCNC(=O)CS(=O)Cc2nc(-c3ccc(OC)c(OC)c3)oc2C)cc1OCC (stereo not given)	3.4	7.2	-0.4	99.5*	-4.4	-3.0
O=S(=O)(C/C(=C/CO)S(=O)(=O)c1ccccc1)c1ccccc1	-8.6	1.9	0.2	98.6*	-2.0	-2.9
O=C(N/N=C/c1ccc(O)c(O)c1)N/N=C/c1ccc(O)c(O)c1	/	-7.6	-0.2	99.6*	55.7*	41.6
CC(C(=O)NC1C(=O)N2C(C(=O)O)=C(CSc3nnnn3C)CSC12)n1cc(Cl)cn1 (stereo not given)	13.0	42.8*	0.0	-14.7	6.6	-5.0
COc1cc(-c2nc(-c3ccccc3)c(-c3ccc(F)cc3)[nH]2)cc2c1OCO2	-12.2	-1.1	0.0	/	-6.2	-14.8
CC(=O)Nc1ccc(-c2csc(NC(=O)C3CC(=O)N(c4ccc5c(c4)OCCO5)C3)n2)cc1 (stereo not given)	17.8	18.9	0.6	-6.2	59.8*	59.3*
Cc1ccc2nc(-c3cccnc3)c(Nc3ccccc3C)n2c1	-2.5	5.7	0.7	81.6*	-14.0	-2.3
CCN(CC)c1ccc(NC(=O)c2cnc3ccccn3c2=O)c(C)c1	-3.7	-23.1	0.1	99.3*	-6.4	-5.6
SMILES	UBC9 SUMO inh	MLLE-PAM2 inh	Efflux pump inh	ALR inh	eIF4H FP inh	PABP polyA inh
CC1(C)SC(=S)N(/N=C/c2ccc(O)cc2)C1N(O)C(=O)Nc1ccc([N+](=O)[O-])cc1 (stereo not given)	-31.0	-9.7	0.2	80.6*	2.5	3.5
CC1CCCCN1CC(=O)Nc1sccc1C#N (stereo not given)	5.6	-21.7	0.1	-10.8	75.0*	58.6*
CCN1C(=O)/C(=C2\SC(=S)N(CC3CCCO3)C2=O)c2ccccc21 (stereo not given)	-2.5	/	/	/	-2.5	-7.2
Cc1ccc(/C=C/C2=Cc3c(sc(NC(=O)CSc4n[nH]c(N)n4)c3C#N)C(C)(C)C2)o1	70.2*	/	0.3	-1.3	?	?
COc1ccc(-c2nsc(SCC(=O)NCC3CCCO3)n2)cc1 (stereo not given)	9.2	-67.2	-0.1	94.8*	-3.4	-5.2
Cc1ccc(NC(=O)CSc2nnc(CCC(=O)O)c(=O)[nH]2)cc1	16.5	7.6	0.0	98.4*	-4.5	3.0
O=c1c2ccccc2cnn1Cc1n[nH]c(=S)n1-c1ccccc1Cl	3.8	-16.5	0.1	83.9*	0.1	3.8
COc1cc(-c2nc(CN3CCCN(C(=O)c4ccco4)CC3)c(C)o2)ccc1F	9.5	3.9	0.0	-5.3	3.0	-1.0
Cc1ncc([N+](=O)[O-])n1S(=O)(=O)c1cc(Br)ccc1Br	13.3	8.7	0.0	-8.7	-0.3	8.5
COc1ccc(/C=C2\CN(Cc3ccccc3)C/C(=C\c3ccc(OC)c(O)c3)C2=O)cc1O	-1.4	-6.7	0.1	/	-6.2	-10.8
CC(C)N1CCC(C)(C(=O)Nc2ccc(-n3cccc3)cc2)C1 (stereo not given)	/	-18.4	/	/	/	/
Cc1cc(NC(=O)CSc2sc3c(O)cc(=O)[nH]c3c2C#N)ccc1Br	2.3	-38.9	-0.2	99.1*	38.6	30.1
CCN(CC(=O)Nc1c(F)cccc1F)C(=O)C1CCN(S(=O)(=O)c2ccccc2C(=O)OC)CC1	/	7.0	/	/	/	/
OC(c1ccc(Cl)c(Cl)c1)c1ncc(-c2ccccc2Cl)[nH]1 (stereo not given)	/	9.5	/	/	/	/
O=C(NC1CCCCCC1)C(=S)NCc1ccccc1	-24.6	24.4	0.6	0.4	-1.8	-1.0
COC(=O)[C@H](Cc1ccccc1)NC(=O)N1CCCCCC1	-2.7	7.0	-0.1	-3.9	3.0	6.8
COc1ccc(OCc2cc(/C=N\NC(=O)c3ccccc3)ccc2OC)cc1	-2.6	12.1	-0.1	-5.9	17.6	5.3
COc1ccc(OC)c(N/C(C)=C/C(=O)c2ccncc2)c1	-11.9	-4.0	-0.1	-17.3	?	29.3*
O=C(OCc1csc(-c2ccccc2)n1)c1ccccc1O	-23.0	3.1	0.0	/	2.0	-7.2
O=C(NC(=S)Nc1ccc(O)cc1)c1ccccc1Cl	6.0	26.7	-0.1	/	1.0	-3.4
N#Cc1c(NC(=O)c2cnccn2)sc2c1CCCC2	17.3	2.9	0.2	98.3*	5.6	-17.6
O=[N+]([O-])c1ccc(Cl)c(/C=N/n2c(COc3ccccc3)n[nH]c2=S)c1	5.9	-52.8	0.3	95.8*	2.0	1.9
CCC(C)c1ccc(NC(=O)COC(=O)c2nc3nccc(C)n3n2)cc1 (stereo not given)	7.0	-7.4	-0.1	15.2	-4.1	-1.1
COC(=O)COc1ccc(C2Nc3c(Cl)ccc(C(=O)O)c3C3C=CCC32)cc1 (stereo not given)	23.5	28.4	-0.1	21.0	78.5	+
CC(C)c1ccc(NC2CCCN(C(=O)CN3CCCC3=O)C2)cc1 (stereo not given)	15.2	6.5	-0.2	82.3*	-7.0	-3.7
